Our source for the outcome values is PubChem BioAssay AID618 (Sanford-Burnham Center for Chemical Genomics, 2007).

Out of some 87,000 compounds screened, about 540 (0.62%) were called active. No rule for the calls is given here. The list comes from a sample in which actives are over-represented; it also holds similar structures and randomly drawn compounds. Measured potencies and affinities stand elsewhere.

The experiment in a line: inhibitors of MT1-MMP promoter transcription, cell-based, luciferase reporter, luminescence (AID 618).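 Also: actives suppress MT1-MMP promoter-driven transcription so potencies describe inhibitors.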 The settings on record: MT1-MMP promoter luciferase reporter cells.
In the case of `Cc1ccc(C(=O)NCCCNCCCNC(=O)c2ccc(C)nc2)cn1`, the compound was called inactive.
Consider `COc1cc(-c2nc3ccccc3s2)ccc1O`, for which the call was inactive.
`Cc1ccc(O)c(C(=O)CC(=O)c2cccc(F)c2)c1`: the compound was classed as inactive.
As for `O=C(c1cc(-c2ccc(Cl)cc2Cl)on1)N1CCOCC1`, the compound was called active.
As to `CC1(C)CC(=O)N(c2ccccc2)C1(C)O` (stereo not drawn), the outcome was inactive.
As for `O=C(O)C1CCCCC1C(=O)NC1CCCCC1` (stereo not drawn), the entry is “inactive”; as for `Cc1cc(C)c(C)c(OCC(=O)NCC2CCCO2)c1` (stereo not drawn), “inactive”; as for `COc1cc(C(=O)N2CCN(C(=O)c3ccccc3)CC2)cc(OC)c1OC`, “inactive”.
In the case of `CCC1=Nc2cc(C(=O)NCCCOC)ccc2Sc2ccccc21`, the call was active.
As for `COc1ccccc1CN1CCSCC1`, the entry is “inactive”; as for `O=C(c1nc2nc(-c3ccccc3)cc(C(F)(F)F)n2n1)N1CCOCC1`, “inactive”; as for `CC1(C)CC(=O)c2cnn(-c3nc4ccccc4[nH]3)c2C1`, “inactive”.
With `O=C(O)c1cccc(NC(=O)C2CCCO2)c1` (stereo not drawn), the compound was classed as inactive.
In the case of `c1ccc2c(c1)c1c3n2CCNC3CCC1` (stereo not drawn), the outcome was inactive.
As for `COc1ccc(Cl)cc1S(=O)(=O)N1CCN(C(=O)c2cc(OC)c(OC)c(OC)c2)CC1`, the entry is “inactive”.
On to `O=C(Nc1ccc(N2CCOCC2)cc1)Nc1cnsn1`, for which the outcome was inactive.
Regarding `c1ccc(-c2noc(-c3ccco3)n2)nc1`, the compound was classed as inactive.
For the compound `Cc1c(C(=O)OCC(C)C)[nH]c2c1C(=O)CC(c1cccs1)C2` (stereo not drawn), the call was inactive.
As for `COc1ccc(OC)c(S(=O)(=O)NCCO)c1`, the call was inactive.
As for `CCOc1ccc(N(CC(=O)Nc2ccccc2C)S(=O)(=O)c2c(C)noc2C)cc1`, the call was active.
On to `Cc1ccc(C)c(Cn2nnc3c(=O)[nH]c(C4CCN(C(=O)c5cccs5)CC4)nc32)c1`, for which the call was inactive.
As for `CCCC(=O)Nc1nnc(-c2cccc(OCC)c2)s1`, the entry is “inactive”.
Consider `Cc1cc(NCCCn2ccnc2)n2nc(C)c(-c3ccc(Cl)cc3)c2n1`, for which the outcome was inactive.
For `COc1ccc(OC)c(C2c3c(oc4ccccc4c3=O)C(=O)N2CCCN(C)C)c1` (stereo not drawn), the outcome was inactive.
Turning to `CCn1cc(C(=O)NCc2ccco2)c(=O)c2cc(S(=O)(=O)N3CC(C)CC(C)C3)ccc21` (stereo not drawn), the compound was classed as inactive.
With `Cc1cc(N2CCOCC2)nc(SCC(=O)c2ccccc2)n1`, the result was inactive.
`CCOC(=O)c1[nH]c(C)c(C(=O)Nc2ccc(C)c(Cl)c2)c1C`: the result was inactive.
In the case of `CCC(C)NS(=O)(=O)c1ccc(NC(=O)c2c(-c3ccccc3)noc2C)cc1` (stereo not drawn), the call was inactive.
Regarding `CCN(CC)S(=O)(=O)c1cccc(-c2nc3n(n2)Cc2ccccc2-3)c1`, the result was inactive.
`CCOC(=O)c1sc2nc3c(cc2c1N)COC(C)(CC)C3` (stereo not drawn): the result was inactive.
Take `O=C(NC1CC1)c1ccc(-c2nc3ccccc3s2)s1`: the compound was classed as active.
As for `CC1C(=O)CCN(C(C)(C)C)C1C` (stereo not drawn), the compound was called inactive.
On to `O=C1CC(=C2c3ccccc3-c3ccccc32)C(=O)N1CCN1CCN(c2ccccc2)CC1`, for which the outcome was inactive.
Take `COC(=O)c1ccc(C(NC(=O)OCc2ccccc2)/C(F)=C/[C@@H](C)C(=O)NCc2ccc(OC)c(OC)c2)cc1` (stereo partly drawn): the result was inactive.
Consider `O=C(Nc1ccc(O)cc1)C1CCCO1` (stereo not drawn), for which the call was inactive.
As for `CCOc1ccc(-c2nnc3n2N=C(c2ccc(OC)cc2)CS3)cc1`, the call was inactive.
For `O=C(Nc1ccc(N2CCN(C(=O)c3ccco3)CC2)cc1)c1cccc(F)c1` the value was “inactive”; for `CCCC1=Nc2cc(C(=O)NCCCOCC)ccc2Sc2ccccc21`, “active”.
For `COc1ccc2nc(NC(=O)c3cc(C)oc3C)sc2c1` the value was “inactive”; for `COC(=O)c1ccc(NC(=O)CSc2nncn2C)cc1`, “inactive”.
With `CCOc1ccc(C(=O)N2CCCC2)cc1OC`, the compound was classed as inactive.
For the compound `O=C(O)c1cccc(COc2ccc(CO)cc2Cl)c1`, the result was active.
For the compound `Cc1ccc(C(=O)Nc2sc3c(c2C#N)CCCCC3)cc1C`, the call was inactive.
Regarding `COc1cccc(-n2nnnc2SCC(=O)NC2CCCC2)c1`, the call was inactive.
On to `CCOc1ccc(Br)cc1/C(C)=N\NC1=NCCN1`, for which the compound was classed as inactive.
As for `CCCOc1ccccc1C1CC(=O)Nc2cc3c(cc21)OCCO3` (stereo not drawn), the entry is “inactive”.
For `O=C(Nc1ccc(N2CCCC2=O)cc1)c1cccc(F)c1` the value was “inactive”; for `CCOC(=O)CNC(=O)CSc1ncnc2c1cnn2-c1ccccc1`, “inactive”; for `C=CCn1c(C)cc(C(=O)CSc2n[nH]c(N)n2)c1C`, “inactive”.
Turning to `CC(=O)c1c(C)[nH]c(C(=O)Nc2cc(C)cc(C)c2)c1C`, the call was inactive.
With `CCOc1cc(/C=N/n2cnnc2)c(Br)cc1O`, the outcome was active.
`COc1cc2c(cc1OC)C1Cc3ccc(OC)c(OC)c3CN1CC2` (stereo not drawn): the compound was called inactive.
As for `Cc1sc2nc(SCC(=O)NCc3cccs3)[nH]c(=O)c2c1C`, the call was inactive.
As for `CCOC(=O)C(C(=O)OCC)=C1OC(=O)c2ccccc21`, the entry is “inactive”; as for `COc1ccc(OC(C)C(=O)N2CC(C)OC(C)C2)cc1` (stereo not drawn), “inactive”.
On to `Cc1nnc2n(C3CCCCC3)c(=O)c3c4c(sc3n12)CCC4`, for which the call was inactive.
Take `COC(=O)c1[nH]c2cc(C)ccc2c1NC(=O)CN1CCCc2ccccc21`: the compound was classed as inactive.
For `Cc1ccc(-c2csc(NC(=O)c3ccno3)n2)cc1` the value was “inactive”; for `Cc1c(C(=O)OCC(C)C)[nH]c2c1C(=O)CC(c1ccco1)C2` (stereo not drawn), “active”.
Turning to `CC(C)=C1SC(N2CCN(Cc3ccccc3)CC2)=NC1=O`, the outcome was inactive.
As for `O=C(Nc1ccc(NC(=O)C2CCCCC2)nc1)c1ccco1`, the entry is “inactive”; as for `Cc1cc(C)n(CC(O)Cn2ccc3ccccc32)n1` (stereo not drawn), “inactive”; as for `Cc1cccc(-n2ncc3c(N4CCN(c5nc(C)cc(C)n5)CC4)ncnc32)c1`, “inactive”.
In the case of `COCc1nnc(NS(=O)(=O)c2c(C)cc(C)cc2C)s1`, the outcome was inactive.
For `CCOC(=O)c1ccc(S(=O)(=O)N2CCN(CC3CC=CCC3)CC2)cc1` (stereo not drawn) the value was “inactive”; for `COc1ccc(Br)c(C(=O)Nn2c(C)nc3ccccc3c2=O)c1`, “inactive”; for `Cn1c(-c2ccc(N)cc2)nc2ccccc21`, “inactive”.
As to `COc1ccc(CC(=O)Nc2cc(C)ccn2)cc1`, the call was inactive.
For `Cc1[nH]nc2c1C(C(C)C)C(C#N)=C(N)O2` (stereo not drawn), the compound was classed as inactive.
Turning to `Cc1cc(S(=O)(=O)N(Cc2ccc(F)cc2)CC2CCCO2)ccc1-n1cnnn1` (stereo not drawn), the compound was called inactive.
As for `CC(C)c1nc(=S)c2ccccc2[nH]1`, the result was inactive.
On to `O=C(CSc1nnc(COc2ccc(Cl)cc2)o1)N1CCN(c2ccccc2)CC1`, for which the result was inactive.
In the case of `CC(CN1CCOCC1)OC(=O)c1ccccc1Br` (stereo not drawn), the result was inactive.
On to `O=C(CCN1CCN(c2ccccc2)CC1)Nc1ccc(Cl)cc1`, for which the result was inactive.
Turning to `COC(=O)c1sc(NC(=O)c2ccoc2C)nc1C`, the result was inactive.
Consider `CCOc1cc(C(=O)N2CCc3cc(OC)c(OC)cc3C2)ccc1OC(F)F`, for which the call was active.
As for `O=C(Cn1ncc2c(=O)oc3ccccc3c21)NCCN1CCN(c2ccccc2F)CC1`, the call was inactive.
For `Cc1c(C(=O)OC2CCCCC2)[nH]c2c1C(=O)CC(C)(C)C2`, the call was inactive.
In the case of `COc1ccc(C(c2sc3nc(C)nn3c2O)N2CC(C)OC(C)C2)cc1OC` (stereo not drawn), the compound was classed as inactive.
As for `O=C(/C=C/Nc1ccc(F)cc1)c1ccco1`, the entry is “inactive”; as for `Cc1ccc(Cn2c(-n3nc(C)cc3C)nc3c2c(=O)[nH]c(=O)n3C)cc1`, “inactive”; as for `Fc1ccc(-c2nc3n(n2)Cc2ccccc2-3)cc1`, “active”.
For `CC1C2CC(CC1(C)C)N(C(=O)Nc1ccc3nccnc3c1)C2` (stereo not drawn), the compound was called inactive.
Regarding `COc1cc(C2C(C#N)=C(C)NC3=C2C(=O)c2ccccc23)cc(OC)c1OC` (stereo not drawn), the compound was classed as active.
For `Cc1cccc2cc3c(N)c(C(=O)N4CCOCC4)sc3nc12` the value was “inactive”.
Regarding `c1cc(-c2nc3ccccc3o2)nc(-c2nc3ccccc3o2)c1`, the compound was classed as inactive.
As for `Cc1cccc(-n2ncc3c(N4CCC5(CC4)OCCO5)ncnc32)c1`, the outcome was inactive.
Consider `Cn1cc(C(=O)c2ccccc2)cc1-c1nc2ccccc2n1C`, for which the compound was called inactive.
In the case of `COc1ccc(OC)c(-n2c(-c3ccccc3)n[nH]c2=S)c1`, the compound was classed as inactive.
In the case of `O=C(Cn1cnc2c(nnn2Cc2ccccc2)c1=O)N1CCN(c2ccccc2)CC1`, the compound was classed as inactive.
As for `CCc1ccc2oc(-c3cc(N)cc(C)c3O)nc2c1`, the entry is “inactive”; as for `COC(=O)c1ccc(CSc2nnc(SCc3ccc(C(=O)OC)o3)s2)o1`, “inactive”.
With `CC1C=CC(C)C(C(=O)O)C1C(=O)O` (stereo not drawn), the compound was classed as inactive.
As for `C/C(=N\NC(=O)C1COc2ccccc2O1)c1cccs1` (stereo not drawn), the compound was classed as inactive.
As for `O=C(COc1c(F)c(F)c(C(F)(F)F)c(F)c1F)Nc1ccc(N2CCOCC2)c(Cl)c1`, the entry is “inactive”; as for `N#CC1=C(N)Oc2cc3ccccc3cc2C1c1cccnc1` (stereo not drawn), “inactive”.
On to `CC1(C)CC(=O)C2=C(C1)N(CCN1CCOCC1)C1=C(C(=O)CC(C)(C)C1)C2c1cccc(F)c1`, for which the outcome was inactive.
As for `O=C(CCN1C(=O)COc2ccccc21)NCc1cccnc1`, the entry is “inactive”.
For `COc1ccc(OC)c(NC(=O)C2CCCN2C(=O)OCc2ccccc2)c1` (stereo not drawn) the value was “inactive”; for `Cc1cccc(NC(=O)CN2C(=O)COc3ccc(Cl)cc32)c1`, “inactive”.
As for `CCOC(=O)CSC1=C(C#N)C(c2ccc(C)s2)CC(=O)N1` (stereo not drawn), the compound was classed as active.
For `COCCn1c(N)c(S(=O)(=O)c2cccs2)c2nc3ccccc3nc21`, the outcome was inactive.
As for `CCOC(=O)c1ccc2nc(NC(=O)c3cccs3)sc2c1`, the entry is “inactive”; as for `O=C(Oc1ccc(Br)cc1)c1cncc(Br)c1`, “inactive”; as for `CC(C)(C)NS(=O)(=O)c1ccc(CCC(=O)NCc2cccnc2)cc1`, “inactive”.
With `O=C(O)CSC1CC(=O)N(c2ccc(Cl)c(Cl)c2)C1=O` (stereo not drawn), the result was inactive.
As for `Cc1nc2ccc3nc(NC(=O)c4ccc5c(c4)OCCO5)sc3c2s1`, the compound was called inactive.
Take `O=C(CCc1ccccc1)c1ccc2c(c1)OCCCO2`: the result was inactive.
Consider `CCCCCCCNC1=CC(=O)CC(c2ccco2)C1` (stereo not drawn), for which the compound was called inactive.
Turning to `CCOC(=O)N1CCN(C(=O)CN(c2cccc(C(F)(F)F)c2)S(C)(=O)=O)CC1`, the compound was classed as inactive.
On to `CCOc1cccc(NC(=O)C2CC(=O)N(C)C2)c1` (stereo not drawn), for which the result was inactive.
As to `CC(=O)Nc1ccc(-c2cn3ccsc3n2)cc1`, the outcome was inactive.
In the case of `O=C1CCCCCN1C(=O)c1cccc(C(=O)N2CCCCCC2=O)c1`, the result was inactive.
